# Targets with the largest changes are over-represented here; the source holds about 21,000 in all.
# Target: XPOT_O43592_877_HIVPACFLAPLK (UniProt O43592)
# Test: probe-labelled cysteine peptide fold change vs DMSO (competition) (log2 fold change); higher = less target engagement (more negative = stronger competition)
# Conditions: THP-1, incubation time: 4 h
# 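Note: competitive chemoproteomic profiling in live THP-1 cells with an iodoacetamide desthiobiotin (IA-DTB) probe, comparing probe-labelled peptide intensities in compound-treated cells against DMSO-treated controls.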
# Chain of UniProt O43592 (O43592 whole entry, looked up): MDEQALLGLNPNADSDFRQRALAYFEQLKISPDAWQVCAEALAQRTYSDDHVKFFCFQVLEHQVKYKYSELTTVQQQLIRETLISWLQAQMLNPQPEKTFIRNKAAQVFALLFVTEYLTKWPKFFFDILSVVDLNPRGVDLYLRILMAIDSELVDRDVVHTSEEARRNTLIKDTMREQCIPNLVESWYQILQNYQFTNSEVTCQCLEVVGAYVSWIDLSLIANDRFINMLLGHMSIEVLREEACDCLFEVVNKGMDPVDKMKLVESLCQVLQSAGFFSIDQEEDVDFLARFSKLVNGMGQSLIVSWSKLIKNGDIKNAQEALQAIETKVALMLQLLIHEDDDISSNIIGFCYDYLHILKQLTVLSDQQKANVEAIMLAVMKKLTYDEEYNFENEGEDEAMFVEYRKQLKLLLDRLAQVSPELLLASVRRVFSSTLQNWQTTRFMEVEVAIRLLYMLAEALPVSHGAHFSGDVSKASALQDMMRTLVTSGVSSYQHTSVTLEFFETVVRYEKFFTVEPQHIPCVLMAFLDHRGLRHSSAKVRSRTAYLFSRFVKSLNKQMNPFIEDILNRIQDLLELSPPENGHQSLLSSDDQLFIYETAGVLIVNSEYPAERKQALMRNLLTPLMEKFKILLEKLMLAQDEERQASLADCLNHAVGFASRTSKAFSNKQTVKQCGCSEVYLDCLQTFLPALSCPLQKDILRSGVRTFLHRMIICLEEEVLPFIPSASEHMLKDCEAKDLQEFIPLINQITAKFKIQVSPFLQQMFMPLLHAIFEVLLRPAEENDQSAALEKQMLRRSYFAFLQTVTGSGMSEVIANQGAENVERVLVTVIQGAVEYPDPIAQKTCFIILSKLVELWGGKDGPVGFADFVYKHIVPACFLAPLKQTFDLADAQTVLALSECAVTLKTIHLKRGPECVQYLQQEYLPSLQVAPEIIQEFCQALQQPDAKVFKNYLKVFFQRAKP
structure (smiles),measurement,setting,value
CC1Cc2ccccc2N1C(=O)C1CCCN(C(=O)CCl)C1 (mixture of isomers) [TRIM25 ligand 11 (diastereomer mixture)],probe-labelled cysteine peptide fold change,10 µM,0.0433
same,probe-labelled cysteine peptide fold change,50 µM,0.0734

# — the supplement of paper PMC12067093, “Discovery and optimisation of a covalent ligand for TRIM25 and its application to targeted protein ubiquitination” (Chemical Science, 2025)
